The values that follow come from PubChem BioAssay (NCI).

The structures appear in SMILES notation. The panel holds about 83,000 compounds, 20% with a hit somewhere; the sample as a whole holds those more often.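 In brief: 96-well plates, 48 h treatment, single concentration, percent growth endpoint.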 A number with no mark means an inactive call. Activity calls are given as the source filed them. How the source made its calls: active means growth percent below 10; inactive means the rest.

Some test systems named below: HT29 colon; SNB-75 CNS; SNB-19 CNS; U251 CNS; PC-3 prostate; SK-MEL-5 melanoma; UACC-62 melanoma; LOX IMVI melanoma; SK-MEL-28 melanoma; SK-MEL-2 melanoma; EKVX NSCLC; SN12C renal; UO-31 renal; TK-10 renal; ACHN renal; CAKI-1 renal; A498 renal; CCRF-CEM leukemia; MOLT-4 leukemia.
What all share (experiment): NCI-60 one-dose screen, 48 h (100 = growth as untreated, 0 = no growth, -100 = all killed)
What all share (conditions): 10 µM

Turning to `COc1ccc(C(=O)/C=C/c2ccc(Cl)c(C(F)(F)F)c2)cc1S(N)(=O)=O`, the growth in the experiment with HT29 colon is -76.9% (active); in the experiment on SNB-75 CNS, -33.7% (active); in the experiment with SNB-19 CNS it was -100% (active); in the experiment on U251 CNS, -68.7% (active); in the experiment with PC-3 prostate, -48.2% (active); in the experiment on SK-MEL-5 melanoma it was -89.4% (active). Further, the growth is -98.7% (active) in the experiment on UACC-62 melanoma; -91.4% (active) in the experiment on LOX IMVI melanoma; -100% (active) with SK-MEL-28 melanoma; -83.1% (active) in the experiment on SK-MEL-2 melanoma; -98.2% (active) in the experiment on EKVX NSCLC; -100% (active) in the experiment with SN12C renal. Also, the growth was -99.6% (active) in the experiment with UO-31 renal; -96.3% (active) with TK-10 renal; -100% (active) in the experiment on ACHN renal; -100% (active) in the experiment with CAKI-1 renal; -30.3% (active) in the experiment on A498 renal; 4.6% (active) in the experiment on CCRF-CEM leukemia. Besides, the growth with MOLT-4 leukemia is 8.09% (active).
On to `Cc1ccc(/C(CSc2nnc(-c3c[nH]c4ccccc34)n2-c2ccccc2)=N/O)cc1`, for which the growth in the experiment with HT29 colon is 6.35% (active); in the experiment on SNB-19 CNS, -18.5% (active); in the experiment with PC-3 prostate, -46.5% (active); in the experiment on SK-MEL-5 melanoma it was 34.1%; with UACC-62 melanoma, -52.6% (active); in the experiment on LOX IMVI melanoma, -88.2% (active). Also, the growth with SK-MEL-28 melanoma was 62.5%; in the experiment on SK-MEL-2 melanoma, 62.7%; in the experiment with EKVX NSCLC it was 28.3%; in the experiment on SN12C renal it was -36.7% (active); in the experiment on UO-31 renal, 6.45% (active); in the experiment on TK-10 renal, -65.1% (active). The growth was -61.7% (active) with ACHN renal; -27.4% (active) in the experiment with CAKI-1 renal; 91.9% with A498 renal; -35% (active) in the experiment with CCRF-CEM leukemia; -27.8% (active) in the experiment with MOLT-4 leukemia.
Take `COc1ccc(C2N(c3ccc(Br)cc3)N=C(C(C)=O)N2[C@H]2[C@H](OC(C)=O)O[C@H](COC(C)=O)[C@@H](OC(C)=O)[C@@H]2OC(C)=O)cc1` (stereo not given in full): the growth with HT29 colon was 75.2%; in the experiment on SNB-75 CNS, 74.7%; in the experiment on SNB-19 CNS, 78.2%; with U251 CNS, 74.8%; with PC-3 prostate, 43.2%; with SK-MEL-5 melanoma it was 77.7%. Also, the growth in the experiment with UACC-62 melanoma is 56.9%; in the experiment with LOX IMVI melanoma, 71.1%; in the experiment with SK-MEL-28 melanoma, 86.4%; with SK-MEL-2 melanoma it was 77.9%; in the experiment with EKVX NSCLC, 59.4%; with SN12C renal, 79.7%. In addition, the growth in the experiment on UO-31 renal was 44.5%; with TK-10 renal, 68.9%; in the experiment on ACHN renal, 61.1%; with CAKI-1 renal, 70.8%; in the experiment with A498 renal, 61.3%; with CCRF-CEM leukemia, 78.8%. In addition, in the experiment on MOLT-4 leukemia, the growth was 54.6%.
In the case of `O=C(NO)c1ccc(CNc2nc(-c3ccccc3)c3ccccc3n2)cc1`, the growth is 4.73% (active) with HT29 colon; 29% in the experiment on SNB-75 CNS; -8.9% (active) with SNB-19 CNS; -37.7% (active) with U251 CNS; 16.7% in the experiment on PC-3 prostate; -87.8% (active) in the experiment with SK-MEL-5 melanoma. Further, the growth is -87.2% (active) in the experiment with UACC-62 melanoma; -96.9% (active) with LOX IMVI melanoma; -2.7% (active) in the experiment on SK-MEL-28 melanoma; -20.4% (active) with SK-MEL-2 melanoma; 15.6% in the experiment on EKVX NSCLC; -0.363% (active) in the experiment with SN12C renal. Besides, the growth in the experiment on UO-31 renal was -18.8% (active); in the experiment on ACHN renal it was -74.2% (active); in the experiment with CAKI-1 renal, -4.81% (active); with A498 renal, -42.4% (active); in the experiment on CCRF-CEM leukemia, 15%; with MOLT-4 leukemia it was 12.3%.
For the molecule `O=C1Nc2ccc(Cl)cc2/C1=C/c1ccc(OCc2ccc(Br)cc2F)cc1`, the growth is 40.5% in the experiment with HT29 colon; 18.3% with SNB-75 CNS; 23% in the experiment on SNB-19 CNS; -5.75% (active) with U251 CNS; 41.4% in the experiment with PC-3 prostate; 32.6% in the experiment on SK-MEL-5 melanoma. Further, the growth in the experiment on UACC-62 melanoma is 32.5%; with LOX IMVI melanoma, 7.62% (active); with SK-MEL-28 melanoma, 63.7%; in the experiment with SK-MEL-2 melanoma, 80%; in the experiment with EKVX NSCLC, 41%; in the experiment with SN12C renal, 34.2%. Also, the growth with TK-10 renal was 18.6%; in the experiment on ACHN renal, 3.32% (active); with CAKI-1 renal, 28.9%; in the experiment with A498 renal it was 4.76% (active); in the experiment with CCRF-CEM leukemia it was 43.1%; in the experiment with MOLT-4 leukemia, 63.5%.
For the molecule `CCCCSc1nc(Nc2ccc(/C(C)=N/NC(N)=S)cc2)c(C#N)c(-c2ccc(OC)cc2)n1`, the growth is 86.7% in the experiment on HT29 colon; 37.7% in the experiment with SNB-75 CNS; 63.8% with SNB-19 CNS; 85.2% in the experiment on PC-3 prostate; 46.2% in the experiment with SK-MEL-5 melanoma; 44.7% in the experiment with UACC-62 melanoma. For the same molecule, the growth is -10.1% (active) with LOX IMVI melanoma; 90.5% in the experiment on SK-MEL-28 melanoma; 104% with SK-MEL-2 melanoma; 79.4% with EKVX NSCLC; 7.27% (active) in the experiment with SN12C renal; -19.7% (active) with UO-31 renal. Besides, the growth is -0.624% (active) with TK-10 renal; 55.2% with ACHN renal; 32.2% in the experiment on A498 renal; 86.2% in the experiment on CCRF-CEM leukemia; 67.7% in the experiment with MOLT-4 leukemia.
As to `Cn1cc(-c2cc(N)n3nc(-c4c[nH]c5ccc(Br)cc45)cc3n2)c2cc(Br)cnc21`, the growth in the experiment with HT29 colon was -86.3% (active); with SNB-75 CNS, -19.6% (active); in the experiment with SNB-19 CNS, -35.9% (active); with U251 CNS it was -76.5% (active); with PC-3 prostate, -44.8% (active); in the experiment with SK-MEL-5 melanoma, -99% (active). Besides, the growth in the experiment with UACC-62 melanoma was -75% (active); in the experiment with LOX IMVI melanoma, -94.5% (active); in the experiment with SK-MEL-28 melanoma, -87.1% (active); with SK-MEL-2 melanoma it was -83.6% (active); in the experiment on EKVX NSCLC, -84.1% (active); in the experiment with UO-31 renal, -70.9% (active). Moreover, the growth was -81.9% (active) in the experiment with TK-10 renal; -93.2% (active) in the experiment with ACHN renal; -69.1% (active) with CAKI-1 renal; -86.5% (active) with A498 renal; -32.1% (active) with CCRF-CEM leukemia; -28.6% (active) with MOLT-4 leukemia.
For `CC(=O)NNc1ccc2nnc(-c3ccc(Br)cc3)n2n1`, the growth with HT29 colon was 103%; with SNB-75 CNS it was 121%; in the experiment with SNB-19 CNS, 92%; in the experiment on U251 CNS, 93.3%; in the experiment on PC-3 prostate, 93.6%; in the experiment with SK-MEL-5 melanoma, 95.4%. Moreover, the growth in the experiment with UACC-62 melanoma was 87.9%; with LOX IMVI melanoma, 100%; in the experiment on SK-MEL-28 melanoma it was 106%; in the experiment with SK-MEL-2 melanoma it was 104%; with EKVX NSCLC, 81.7%; in the experiment with SN12C renal, 105%. Further, the growth in the experiment with UO-31 renal was 82.1%; in the experiment on TK-10 renal, 103%; in the experiment on ACHN renal, 101%; in the experiment on CAKI-1 renal it was 90.3%; in the experiment with A498 renal it was 83.4%; in the experiment on CCRF-CEM leukemia, 40.1%. In addition, the growth in the experiment with MOLT-4 leukemia is 92.3%.
